KB-3-1 cytotox: kills parental KB-3-1 adenocarcinoma cells. KB-3-1 viability, CellTiter-Glo ATP luminescence, 72 h. hit rate 1.4% among 400,000. Potency, µM (series often up to 46.1 µM), usual class: cytotoxic; also: % is scaled to controls: 0 for no effect and ±100 for the full control effect; nearly all actives have a fitted effect of over 60% in size
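Screening of KB-3-1 cells (DMEM, 10% FBS, phenol-red free) ran from lowest to highest compound concentration; after 72 h at 37 °C viability was read luminescently and curves fitted.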
SW480 rereplic: induces DNA re-replication in SW480 colon adenocarcinoma cells; SW480 DNA re-replication, Hoechst DNA content imaging, 48 h; Potency, µM (highest dose often 46.1 µM), without a hit: top-dose re-replication activation, most hits filed as activators; hit rate 1.8% among 340,000; also: % of control where 0% means no effect; nearly all actives have a fitted effect of over 55% in size
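Image-based DNA-content assay: after two days of treatment, nuclei were labelled with the DNA dye Hoechst and imaged, and hits were compounds raising the count of nuclei showing high fluorescence intensity.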
KB-V1 cytotox: kills drug-selected multidrug resistant KB-V1 cells | KB-V1 MDR cells viability, CellTiter-Glo, 72 h | Potency, µM (top dose mostly 46.1 µM), most hits filed as cytotoxic | hit rate 3.4% among 400,000 | AID 1347076; also: % is scaled to controls: 0 for no effect and ±100 for the full control effect; nearly all actives have a fitted effect of over 60% in size
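KB-V1 MDR subline cells in DMEM (phenol-red free, 10% FBS) exposed to compounds in qHTS concentration series for 72 h at 37 degrees C. Viability read by CellTiter-Glo luminescence; concentration-effect curves fitted after normalization and correction.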
MCF10A rerep: DNA re-replication induction in MCF 10a cells; hit rate 2.9% among 350,000; AID 624296; Potency, µM (titrated, usually from 46.1 µM), for the others: at the top dose activity, positive = re-replication, actives largely listed as activators; MCF 10A DNA re-replication, Hoechst nuclear intensity, 48 h; also: % of control where 0% means no effect; nearly all actives have a fitted effect of over 50% in size
ELG1 repair inh: inhibitors of ELG1-dependent DNA repair in HEK293T cells. HEK293T ELG1-luciferase reporter, luminescence, 16 h; DNA damage induced by 5-fluorouridine. Potency, µM (series often up to 46.1 µM), for inactives: at the highest dose activity change, negative = inhibition, hits mostly inhibitors. hit rate 2.3% among 330,000; also: % is scaled to controls: 0 for no effect and ±100 for the full control effect; nearly all actives have a fitted effect of over 55% in size
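HEK293T cells expressing luciferase-tagged ELG1 (2,000/well) received 5-Fluorouridine plus compound or DMSO for 16 hr at 37 °C. Luciferase was read by ONE-Glo luminescence after 30 min at room temperature.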
* marks the source's active call; other numbers are inactive results; i = inactive; ? = inconclusive; / = no result shown; [ ] = dose if it differs, or a comment. The list is not random: actives were taken first. Their share in the collection is about 8.2%. Calls follow the shape of the dose curve; as a rule, active = well fitted curve in the direction sought with a large enough effect; inconclusive = small, poorly fitted or top-dose-only effect, or another doubt; inactive = no such curve, though single readings can be large; an effect the other way counts as inactive or inconclusive. Potency is read from the fitted curve at half-maximal effect.

SMILES	KB-3-1 cytotox	SW480 rereplic	KB-V1 cytotox	MCF10A rerep	ELG1 repair inh
O=C(NCCN1C(=O)S/C(=C\c2cccnc2)C1=O)c1cc(S(=O)(=O)N2CCOCC2)ccc1F	i	2.1µM*	i	17%	?
COCCN(C(=O)COC(=O)/C=C/c1ccc2ccccc2n1)c1c(N)n(Cc2ccccc2)c(=O)[nH]c1=O	?	?	i	12%	12µM*
CCCCCC(=O)N1C[C@H](n2cc(C3CC3)nn2)[C@@H](O)C[C@@H]1c1ccc(Cl)cc1	i	/	i	/	/
OC(CNC1CCCCC1)COCCOc1ccc(Br)cc1 (centres undefined)	i	?	23µM*	16µM*	-1%
S=c1[nH]nc(-c2ccccc2)n1/N=C/c1ccc(Cl)cc1	i	-20%	i	-13%	-9%
COc1ccc(NC(=S)N(CCCN2CCCC2)Cc2cccn2Cc2ccc(Cl)cc2)cc1Cl	i	23µM*	18µM*	21µM*	?
COc1ccc(/C=N/Nc2nc(-c3cccc(S(=O)(=O)N4CCCC4)c3)cs2)c(OC)c1	18µM*	14%	2.6µM*	?	-29%
Cc1ccc(Nc2nc(N)c([N+](=O)[O-])c(N3CCOCC3)n2)cc1C	i	9%	i	14%	13µM*
CCS(=O)(=O)c1ccc(O)c(NC(=O)COc2ccccc2)c1	i	-5%	i	13%	2%
Cc1cccc(C)c1NC(=O)CN1CCN(C(=O)CNC(=O)c2ccc(-c3ccccc3)cc2)CC1	?	/	18µM*	/	/
Cc1oc(-c2ccccc2F)nc1CSCC(=O)NCc1ccccc1	i	/	i	/	/
O=C1/C(=C/C=C/c2ccccc2)Oc2c1ccc(O)c2CN1CCN(CCO)CC1	?	24%	i	?	2%
c1ccc2c(c1)oc1c(NCCN3CCOCC3)ncnc12	i	1%	23µM*	-11%	15%
CCCCCCc1cc2cc(S(=O)(=O)c3ccc(Cl)cc3)c(=O)oc2cc1O	?	21µM*	i	?	-19%
Cc1cc2c(n1-c1ccc(Cl)cc1)CC(C)(C)CC2=O	i	-6%	13µM*	-2%	7%
Cc1ccc(NC(=O)CSc2nnc(-c3nnn(-c4ccc(F)cc4)c3C)o2)cc1Br	i	/	i	/	/
CC(C)[C@@H]1O[C@H](CCc2ccccc2)CC2=C1C(=O)OC(C)(C)O2	i	/	?	/	/
CC1Cc2nc(SCC(=O)N3CCc4ccccc43)n(C)c(=O)c2S1 (centres undefined)	i	-4%	2.6µM*	7%	-23%
CCOC(=O)CC(=O)CSc1ccc2nnc(-c3cccc(F)c3)n2n1	i	14%	i	30%	?
CCOC(=O)c1[nH]c(CN2CCN(c3ccc(OC)cc3)CC2)c(C(=O)OCC)c1C	i	?	?	?	18µM*
O=C(c1cc(COc2ccc(F)cc2Cl)on1)N1CCCC(OCc2cccnc2)C1 (centres undefined)	i	-7%	9.2µM*	-4%	-10%
CNc1c2cccc(C)c2nc2c(C(=O)NCCN(C)C)cccc12	0.29µM*	?	?	-11%	/
CC(=O)OCCc1[nH]c2ccccc2c1C	i	-5%	i	14%	-8%
Cc1cc(C)c2cc(C#N)c(N3CCCN(C(=S)NCCCN(C)C)CC3)nc2c1	?	?	?	7.3µM*	12%
COc1cccc(/C=N/NC(=O)c2[nH]nc3c2CCc2ccccc2-3)c1	10µM*	?	?	?	?
SMILES	KB-3-1 cytotox	SW480 rereplic	KB-V1 cytotox	MCF10A rerep	ELG1 repair inh
COc1cc2cc(C(=O)N3CCOCC3)cc(-c3ccc(C)cc3)c2cc1OC	i	-1%	i	?	15µM*
Cc1ccc(C(=O)N2CCN(Cc3ccc4c(c3)OCO4)CC2)cc1S(=O)(=O)N1CCOCC1	i	-7%	16µM*	18%	-6%
CN1C(=O)[C@@](O)(c2cn(C)c3ccccc23)c2cc(Br)ccc21	i	/	i	/	/
CCn1c(/C=C/c2c[nH]c3ccccc23)nc2ccccc2c1=O	i	?	i	21µM*	?
O=C(N/N=C/c1ccccc1)c1c(O)c2ccccc2[nH]c1=O	23µM*	-5%	?	10%	?
Cc1cccc(NC(=O)CCSc2nnc(Cc3ccccc3)o2)c1	i	0%	15µM*	1%	1%
CCOC(=O)c1c(-c2ccc(-c3ccccc3)cc2)csc1NC(=O)c1cccc(N2C(=O)CCC2=O)c1	i	-4%	?	15%	7.3µM*
O=C1N=C(N2CCN(c3ccccc3)CC2)SC1Cc1ccccc1 (centres undefined)	i	-3%	16µM*	-7%	-2%
COc1ccc(C2NC(=O)N(C)C3=C2C(=O)N(c2ccc(C)cc2)C3)cc1 (centres undefined)	i	/	i	/	/
Cc1cccc(NC(=O)CCN2CCN(c3ccccc3F)CC2)c1	i	/	i	/	/
Cc1ccc(C)c(NC(=S)Nc2cccc3cnccc23)c1	?	13µM*	?	?	?
Cc1ccccc1CN(c1ccc(C(=O)N2CCc3ccccc3C2)cc1)S(C)(=O)=O	10µM*	7%	10µM*	?	15µM*
CCOc1ccc(CCN2C(=O)C(=O)N([C@@H](Cc3ccccc3)CN3CCC[C@H]3CN3C(=O)C(=O)NC[C@@H]3CC(C)C)C[C@@H]2Cc2ccc(O)cc2)cc1	?	/	i	/	/
CC(C)(C)OC(=O)NCCCC[C@H](NC(=O)c1[nH]cnc1C(=O)N[C@@H](Cc1ccccc1)C(=O)OC(C)(C)C)C(=O)OC(C)(C)C	?	-1%[9.22 µM]	i	29%	?
COc1c(C)cc(C(=O)C2CCCN(Cc3ccc(Oc4ncccn4)cc3)C2)cc1C (centres undefined)	i	-24%	i	?	18µM*
COc1ccccc1-c1sc2cc3c(cc2c1C#CC1(O)CCCCC1)OCO3	i	-4%	i	?	?
C[C@@]12C(=O)Nc3cc(F)ccc3C(=O)N1[C@H]1c3cc(Br)ccc3OC[C@@H]1[C@@H]2c1ccccc1	?	?	?	7.3µM*	-6%
COc1ccccc1C(C[N+](=O)[O-])c1c(N)n(C)c(=O)n(C)c1=O (centres undefined)	?	?	7.3µM*	?	?
Cc1ccc(C)c(C(=O)NC2CC(C)(C)NC(C)(C)C2)c1	i	-5%	i	0%	1%
COCCCN1C(=O)C(CC(=O)NCc2cccs2)CC(C(=O)N(C(C)C)C(C)C)=C1C (centres undefined)	i	/	i	/	/
O=[N+]([O-])c1ccc(N/N=C\c2cccn2-c2ccccc2)nc1	?	?	?	15µM*	1%
C=CS(=O)(=O)N(Cc1ccc(Cl)c(Cl)c1)C[C@@H](O)CO	?	?	?	?	9.2µM*
Cc1ccc(S(=O)(=O)NCCc2nnc3ccc(SCc4ccc(F)cc4)nn23)cc1	i	/	i	/	/
CC(C)C(C)NC(=O)COc1ccc(Sc2ccc(OCC(=O)NC(C)C(C)C)cc2)cc1 (centres undefined)	?	4%	2.9µM*	15%	8.2µM*
COc1ccc(C(=O)CC(=O)c2ccc(OC)cc2)cc1	i	1%	?	4%	?

Bioassay records deposited in PubChem BioAssay by National Center for Advancing Translational Sciences (NCATS).
